Data reported in the supplement of paper PMC13380429.
Counter-ions that a name gives are not always drawn. Unmarked numbers belong to inactive results.

System: Vero E6 infected with SARS-CoV-2
Test: inhibition of SARS-CoV-2 cytopathic effect; higher = more antiviral protection, active = above 15
Details: 48 h

Structure (SMILES) | inhibition of SARS-CoV-2 cytopathic effect (1 nM) | inhibition of SARS-CoV-2 cytopathic effect (8.33 nM) | inhibition of SARS-CoV-2 cytopathic effect (100 nM) | inhibition of SARS-CoV-2 cytopathic effect (833.33 nM) | inhibition of SARS-CoV-2 cytopathic effect (10000 nM)
N#CCNC(=O)c1ccc(-c2ccnc(Nc3ccc(N4CCOCC4)cc3)n2)cc1 | -0.49% | -0.77% | -0.33% | -4.04% | -6.6%
Cc1c(-c2ccccc2)oc2c(C(=O)OCCN3CCCCC3)cccc2c1=O [flavoxate] | -1.05% | 0.44% | 0.93% | -0.65% | 0.61%
CCOC(=O)[C@@H](C)Oc1cccc2c(=O)n(CC(=O)Nc3ccc4c(c3)OCCO4)ccc12 | -1.29% | 1.77% | 0.7% | -5.6% | -5.98%
CC(C)(C)CCN1C[C@@H]2[C@@H](CNC(=O)c3cc(Cl)cc(Cl)c3)[C@@H]2C1 | 2.47% | 2.05% | 1.76% | 2.2% | -10.4%
CC(C)(C)c1ccc(-c2nc3ccccc3[nH]2)cc1 | -0.43% | -0.22% | 1.49% | 3.96% | 4.75%
CN(C)C(=O)c1cc2cnc(Nc3ccc(N4CCNCC4)cn3)nc2n1C1CCCC1 [ribociclib] | -0.57% | -0.13% | -0.03% | -3.73% | -7.22%
CN=c1nc(-c2ccccc2)n(-c2ccccc2)s1 | 1.73% | 0.95% | -0.38% | 0.89% | -1.43%
C=CCN(C)CCCCCCOc1ccc(C(=O)c2ccc(Br)cc2)c(F)c1 | 0.63% | 1.12% | 2.12% | 0.47% | 13.8%
CN(C)CCN(Cc1cccs1)c1ccccn1 [methapyrilene] | -0.83% | -2.49% | -1.39% | -3.33% | -1.68%
Cc1c(O)cccc1C(=O)N[C@@H](CSc1ccccc1)[C@H](O)CN1C[C@H]2CCCC[C@H]2C[C@H]1C(=O)NC(C)(C)C [nelfinavir] | -4.7% | -3.72% | -1.32% | 3.72% | 43.2% (active)
COc1cccc2c1C(=O)c1c(O)c3c(c(O)c1C2=O)C[C@@](O)(C(=O)CO)C[C@@H]3O[C@H]1C[C@H](N2CCO[C@H](OC)C2)[C@H](O)[C@H](C)O1 [nemorubicin] | 1.94% | -5.08% | -8.02% | -7.55% | -7.13%
FC(F)(F)c1cc(NC(=S)Nc2ccc(Br)cc2-c2nnn[nH]2)cc(C(F)(F)F)c1 | -3.42% | -1.08% | -1.11% | 3.36% | 0.52%
CC(C)C1=C2[C@H]3CC[C@@H]4[C@@]5(C)CC[C@H](OC(=O)CC(C)(C)C(=O)O)C(C)(C)[C@@H]5CC[C@@]4(C)[C@]3(C)CC[C@@]2([C@@H](O)CN(CCN(C)C)Cc2ccc(Cl)cc2)CC1=O | -0.51% | 1.17% | -0.05% | 0.73% | -1.86%
FC(F)c1nc2ccccc2n1-c1nc(N2CCOCC2)nc(N2CCOCC2)n1 | -2.17% | -0.7% | 0.03% | -2.96% | -6.67%
Cn1c(=O)c2[nH]c(Br)nc2n(C)c1=O [pamabrom] | 1.59% | 0.19% | 1.39% | 1.95% | -3.72%
CCNC(=O)C[C@@H]1N=C(c2ccc(Cl)cc2)c2cc(OC)ccc2-n2c(C)nnc21 | -1.97% | -1.13% | 0.74% | -0.08% | -9.5%
COc1ccc(CNC(=O)c2cc(-c3cncc(C)c3)ncc2-c2nccs2)nc1OC | 1.93% | 4.06% | 1.64% | -9.94% | 3.12%
CN1C(CSCC(F)(F)F)Nc2cc(Cl)c(S(N)(=O)=O)cc2S1(=O)=O (stereo not given) [polythiazide] | -0.4% | 0.91% | 3.31% | -0.95% | -1.62%
CC(CCc1ccccc1)NCC(O)c1ccc(O)c(C(N)=O)c1 (stereo not given) [labetalol] | -0.33% | 0.13% | 0.47% | 0.67% | -2.41%

Structure (SMILES) | inhibition of SARS-CoV-2 cytopathic effect (1 nM) | inhibition of SARS-CoV-2 cytopathic effect (8.33 nM) | inhibition of SARS-CoV-2 cytopathic effect (100 nM) | inhibition of SARS-CoV-2 cytopathic effect (833.33 nM) | inhibition of SARS-CoV-2 cytopathic effect (10000 nM)
NCC(=O)N[C@@H](CCC(N)=O)C(=O)O | 0.35% | -1.25% | -2.03% | 2.57% | -2.42%
C#Cc1cnc2nc(O)n(C(CC)CC)c2n1 [tirasemtiv] | 1.57% | -0.65% | 1.78% | 2.57% | -1.21%
CC[C@@H](C(=O)[C@@H](C)[C@@H](O)[C@H](C)[C@@H]1O[C@@H]([C@@H](CC)C(=O)O)CC[C@@H]1C)[C@H]1O[C@]2(C=C[C@@H](O)[C@]3(CC[C@@](C)([C@H]4CC[C@](O)(CC)[C@H](C)O4)O3)O2)[C@H](C)C[C@@H]1C [Salinomycin (Procoxacin)] | -2.73% | 0.16% | 4.82% | 50.9% (active) | 57% (active)
NCCCS(=O)(=O)O [tramiprosate] | 2.5% | 3.61% | 3.29% | 3.22% | 2.51%
COc1ccc2c(c1OC)C(=O)O[C@@H]2[C@H]1c2c(cc3c(c2OC)OCO3)CCN1C [noscapine] | -3% | 0.3% | -0.27% | -0.71% | -2.79%
Cc1cn(C[C@H](N)C(=O)O)c(=O)n(Cc2ccsc2C(=O)O)c1=O | 1.18% | 1.91% | -1.21% | 0.03% | 2.18%
CCN(CC)CCN[C@@H](C(=O)OCCC(C)C)c1ccccc1 [camylofine-chlorhydrate] | -0.61% | -0.68% | -1.25% | 0.17% | -1.1%
C[C@H]1[C@H](NC(=O)/C(=N\OC(C)(C)C(=O)O)c2csc(N)n2)C(=O)N1S(=O)(=O)O [aztreonam] | 3.78% | 20% (active) | 1.14% | -1.55% | 0.92%
CO/N=C(\C(=O)N[C@@H]1C(=O)N2C(C(=O)O)=C(Cn3ccc(=N)n3CCO)CS[C@H]12)c1csc(N)n1 [Cefoselis sulfate] | 0.33% | -3.45% | -1.18% | -1.56% | 1.21%
COc1ccc(-c2cc3c(C)nc(N)nc3n([C@H]3CC[C@H](OCCO)CC3)c2=O)cn1 | -0.21% | 2.83% | 0.43% | -10.1% | -10.3%
C=C1C(=O)O[C@@H]2[C@H]3O[C@]3(C)CC/C=C(\C)CC[C@@H]12 [parthenolide-(alternate-stereo)] | 0.91% | -1.19% | -2.99% | 2.8% | 23.8% (active)
N#Cc1ccc(-c2ccc(S(=O)(=O)Nc3cccc(N)n3)cc2)cc1 | 0.14% | 3.14% | -0.56% | 0.76% | 1.78%
Oc1c(I)cc(I)c2cccnc12 [iodoquinol] | -0.28% | 2.09% | -1.12% | 1.46% | 0.59%
CO[C@H]1CC[C@H](N(c2cc(C3=CCCCC3)sc2C(=O)O)C(=O)[C@H]2CC[C@H](C)CC2)CC1 | 0.5% | 0.07% | -0.07% | 0.31% | 0.21%
c1ccc(C(NCCNC(c2ccccc2)c2ccccc2)c2ccccc2)cc1 | -3.48% | -3.4% | 3.81% | 2.97% | -0.01%
O=C(/C=C/c1ccc(O)c(O)c1)O[C@@H]1C[C@](O)(C(=O)O)C[C@@H](O)[C@H]1O [chlorogenic-acid] | -0.66% | 1.67% | 1.61% | -0.18% | -0.05%
CCN1C[C@]2(COC(=O)c3ccccc3N3C(=O)C[C@H](C)C3=O)CC[C@H](OC)[C@@]34[C@@H]5C[C@H]6[C@H](OC)[C@@H]5[C@](O)(C[C@@H]6OC)[C@](O)([C@@H](OC)[C@H]23)[C@@H]14 [methyllycaconitine] | -1.85% | -0.91% | 0.85% | 0.06% | -1.4%
O=C(O)CNC(=O)C1C(=O)N(C2CCCCC2)C(=O)N(C2CCCCC2)C1=O [daprodustat] | -0.26% | 1.23% | 2.21% | 2.38% | -0.29%
